# Screening data as filed in PubChem BioAssay.
# This is one part of a sample in which hits are shown more often than they occur.
# SARS PLP yeast: qHTS of Yeast-based Assay for SARS-CoV PLP; S. cerevisiae expressing SARS-CoV PLpro, growth rescue; Potency, µM (titrated, usually from 32.9 µM), most hits filed as activators; actives 0.19% (n = 330,000); calls by dose curve; note: nearly all actives have a fitted effect of over 55% in size
# NS1 function inh: qHTS Assay for Inhibitors of Influenza NS1 Protein Function | Potency, µM (top dose mostly 46.1 µM) | actives 0.4% (n = 270,000) | AID 2326, 2010; calls by dose curve; note: actives are rising curves; nearly all actives have a fitted effect of over 50% in size
#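 Compounds were scored for reversing the slow growth caused by influenza A NS1 in S. cerevisiae, measured by optical density at 600 nm. Assay medium contained 2% galactose at pH 6.0; NS1-free yeast of the same strain were the positive control.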
# Shiga toxin inh: A qHTS for Small Molecule Inhibitors of Shiga Toxin | Vero cells, Shiga toxin protein synthesis inhibition reporter | AID 2315, 2010 | actives 9.2% (n = 290,000) | inhibition, % at 38.7 µM; in the data active = inhibition mostly above about 28%, no sharp cut-off; inactive = mostly below about 43%
# LmPK inhibitor: qHTS Assay for Inhibitors of Leishmania Mexicana Pyruvate Kinase (LmPK). purified LmPK, Kinase-Glo ATP luminescence, 1 h. Potency, µM (series often up to 57.5 µM), most hits filed as inhibitors. actives 0.37% (n = 290,000). AID 1721, 2009
# Target sequence (Q27686 whole entry, looked up): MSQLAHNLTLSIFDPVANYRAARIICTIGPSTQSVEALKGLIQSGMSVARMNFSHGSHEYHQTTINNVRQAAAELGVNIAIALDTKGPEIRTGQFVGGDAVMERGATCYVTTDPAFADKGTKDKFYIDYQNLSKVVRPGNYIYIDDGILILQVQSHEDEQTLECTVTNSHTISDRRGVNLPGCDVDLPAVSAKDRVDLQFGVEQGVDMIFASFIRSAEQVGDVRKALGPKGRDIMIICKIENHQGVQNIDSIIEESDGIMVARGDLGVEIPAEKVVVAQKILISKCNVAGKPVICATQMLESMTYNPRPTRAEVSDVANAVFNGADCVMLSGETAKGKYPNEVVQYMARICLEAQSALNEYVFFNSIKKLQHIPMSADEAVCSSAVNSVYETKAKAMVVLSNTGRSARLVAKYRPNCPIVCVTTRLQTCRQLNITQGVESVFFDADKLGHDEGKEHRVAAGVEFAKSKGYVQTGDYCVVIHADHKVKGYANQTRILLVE
#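 qHTS format; LmPK 0.1 nM; substrates PEP 0.5 mM and ADP 0.1 mM. One-hour room-temperature incubation, then coupled luciferase luminescence; 0.5 nM enzyme wells mark activation.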
# Tb PYK inh: qHTS of Trypanosoma Brucei Inhibitors; TbPYK enzyme, Kinase-Glo Plus ATP luminescence, 45 min; Potency, µM (highest dose often 76.8 µM), actives largely listed as inhibitors; actives 0.12% (n = 410,000); AID 624173, 2012; note: nearly all actives have a fitted effect of over 50% in size
#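 Enzyme and substrate buffer are dispensed first and compound is pin-transferred. ADP at 130 uM final then starts the reaction, which runs 45 min at room temperature. Detection reagent is added for 10 min before luminescence is imaged.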
# Cycloheximide cs: Cycloheximide Counterscreen for Small Molecule Inhibitors of Shiga Toxin; cell reporter, cycloheximide protein synthesis inhibition counterscreen; max response, %; actives 12% (n = 300,000); in the data active = max response mostly above about 13%, no sharp cut-off; inactive = mostly below about 14%; note: read at 38.3 µM for the half of the compounds with a filed dose
# Numbers stand for hits; - = inactive; ? = inconclusive; . = no result given; + = active, no number; [ ] = remark or other dose. Unless noted, calls come from the whole dose curve; as a rule, active = well fitted curve in the direction sought with a large enough effect; inconclusive = small, poorly fitted or top-dose-only effect, or another doubt; inactive = no such curve, though single readings can be large; an effect the other way counts as inactive or inconclusive.
SMILES,SARS PLP yeast,NS1 function inh,Shiga toxin inh,LmPK inhibitor,Tb PYK inh,Cycloheximide cs
O=C(N/N=C/c1cc2c(cc1Br)OCO2)c1c[nH]c2ccccc12,-,.,-,-,-,-
COc1ccc2oc(=O)c(C(=O)Nc3cccc(C(=O)O)c3)cc2c1,.,.,.,.,-,.
COc1cccc(CSc2nnc(-c3ccc(F)cc3)o2)c1,-,-,-,-,-,18
COc1ccc([N+](=O)[O-])cc1C(=O)NCCOc1ccc(Cl)cc1,-,-,-,-,-,-
C[C@@H]1ON(C)[C@H]2C[C@H]3c4[nH]c5ccc(-c6ccc7c(c6)OCO7)cc5c4CCN3C(=O)[C@@H]12,.,.,.,.,-,.
COc1cc(OC)cc(C(=O)NC2=NCCS2)c1,-,-,-,-,-,-
COc1ccc(-c2ccc(C3C4C=CCC(C)C4C(=O)N3Cc3ccccc3)c(F)c2)cc1 (stereo not drawn),.,.,-,.,.,-
CCC(=O)N(CCc1ccccc1C)Cc1cc2ccc(C)cc2[nH]c1=O,-,?,-,-,-,-
Cc1nn(-c2nccs2)c2c1C(=O)CC(C)(C)C2Br (stereo not drawn),.,.,.,.,-,.
O=C(Nc1ccccc1)c1cc2ccccc2o1,-,-,45.2,14.1µM,-,-
CC[C@H](C)[C@H](NC(=O)[C@@H](NC(=O)[C@@H](NC(=O)[C@H](CCC(=O)O)NC(=O)[C@H](CCC(=O)O)NC(=O)[C@H](CCC(=O)O)NC(=O)[C@H](C)NC(=O)[C@@H](N)CC(C)C)C(C)C)C(C)C)C(=O)N[C@@H](CCCNC(=N)N)C(=O)N[C@@H](CO)C(=O)N[C@@H](C)C(=O)N[C@@H](CC(N)=O)C(=O)N[C@@H](Cc1ccccc1)C(=O)N[C@H](C(=O)N[C@@H](CC(=O)O)C(=O)N[C@@H](CC(N)=O)C(=O)O)[C@@H](C)O,.,.,-,.,.,-
CC(C)OCCCNc1ncnc2c1[nH]c1ccccc12,-,-,-,-,-,16
C[C@H](Br)CN(C[C@H](C)Br)c1ccc2c(c1)Cc1ccccc1-2,.,-,.,.,.,.
O=C(N/N=C/c1sc(=O)n(-c2ccccc2)c1Cl)c1ccncc1,-,-,66.9,-,-,20.1
CCOc1ccccc1NC(=O)N1CCC(NC(=O)C2CCCCC2)CC1,-,-,-,-,-,-
CC(C)NC(=O)N1[C@H](c2cccs2)[C@@H](C)C(=O)[C@@H](C)[C@@H]1c1cccs1,.,.,.,.,-,.
O=Cc1cc(N=Nc2ccccc2Cl)ccc1O,-,-,-,-,-,34
O=C(O)CC/C(=N\Nc1ccccc1[N+](=O)[O-])c1cccs1,-,-,58,-,-,47
COc1ccc(CNCc2ccco2)cc1OCc1ccccc1,-,?,90,-,-,41
Cc1ccc(NC(=O)C(=O)NCCCN2CCCC2=O)cc1,-,.,.,.,-,.
C/C(=N/NC(=O)c1ccc(C)s1)c1ccncc1,-,-,60,-,-,30
CCS(=O)(=O)c1ncc(Cl)c(C(=O)NCc2ccccc2)n1,.,.,.,.,-,.
O=C1OC(c2ccc3c(c2)OCO3)N(C(=O)c2ccc(Cl)c(Cl)c2)c2ccccc21 (stereo not drawn),-,-,117,-,-,39
COc1ccccc1NC(=O)COC(=O)c1ccc2c(=O)n3c(nc2c1)CCC3,.,.,.,.,-,.
Cc1nonc1OCCNc1ccc([N+](=O)[O-])cc1[N+](=O)[O-],-,-,-,-,-,-
SMILES,SARS PLP yeast,NS1 function inh,Shiga toxin inh,LmPK inhibitor,Tb PYK inh,Cycloheximide cs
CC(C)Cc1cc(C(=O)NCc2ccco2)no1,-,-,52,-,-,32
Cc1ccc(CNC(=O)CSc2nc3ccccc3nc2Cc2ccc(C)cc2)cc1,.,.,.,.,-,.
CC1(C)C2CC=C(/C=N/NC(=O)c3ccccc3O)C1C2 (stereo not drawn),-,-,36,-,-,-
Brc1ccc(-c2nc3ncccn3c2Nc2ccc3c(c2)OCCO3)o1,-,-,-,-,-,-
Cc1c(C(=O)NC2=NCCS2)oc2ccccc12,-,-,56,?,-,33
Cc1cc(N2CCCCC2)n2ncc(-c3ccc(Cl)cc3)c2n1,-,-,-,-,-,29.0
Cc1nnc(SCc2ccc3c(c2)OCO3)s1,-,-,142.5,-,-,80.7
C/C(=N\NC(=O)CCn1nnc2ccccc21)c1ccco1,-,-,-,-,-,19.5
CCN(CC)C(=O)CSC(Nc1ccc(F)cc1)=C(C#N)C#N,-,-,-,-,-,-
COc1ccc(NC(=O)Nc2cccc3c2O[C@H](CN(C)S(=O)(=O)c2cn(C)cn2)[C@@H](C)CN([C@H](C)CO)C3=O)cc1,-,.,.,.,-,.
Cc1ccccc1-c1nc(C#N)c(N2CCC(C)CC2)o1,-,-,46,-,-,24
COC(=O)/C(=C\Nc1ccc(Cl)cc1Cl)NC(=O)c1ccc(Cl)cc1Cl,.,-,80.2,-,-,19.3
S=C(NCc1ccncc1)Nc1ccc(Cl)c(Cl)c1,-,-,-,-,-,-
COC(=O)C1=C(C(=O)OC)C2OC1c1cc3ccccc3cc12,.,.,.,.,28.2µM,.
CC(C)Oc1ccc(CNC(=O)Cc2ccc(NC(=O)N3CCSc4ncccc43)cc2)cc1,.,.,.,.,-[15.4 µM],.
Nc1cc(Cl)ccc1Oc1ccc2ccccc2c1,-,-,41,-,-,34
COc1ccccc1OCC1CNC(=O)O1 (stereo not drawn),.,.,.,.,-,.
CC1=C(C(=O)N(C(C)C)C(C)C)CC(CC(=O)NCCCCc2ccccc2)C(=O)N1Cc1ccc(F)cc1 (stereo not drawn),.,.,.,.,-,.
COc1ccc2cc(-c3[nH]ncc3CN3CCCCO3)ccc2c1,-,-,56.8,-,-,20.4
CCc1nnc(NC(=O)C2CCN(c3cnccn3)CC2)s1,-,-,-,-,-,-
COC(=O)c1cc2c(s1)-c1ccc(OC)cc1CC2,-,-,115.2,-,-,54.6
Cc1cc(C(=O)Cn2nc(C(=O)O)c3ccccc3c2=O)c(C)n1CCc1ccc(F)cc1,-,-,-,-,-,20.1
C[C@H](CO)N1C[C@H](C)[C@H](CN(C)C(=O)c2ccccc2)Oc2cc(Br)ccc2S1(=O)=O,.,.,.,.,-,.
CCN(CC)S(=O)(=O)c1cc(C(=O)OCC(=O)c2ccc3c(c2)NC(=O)CO3)ccc1F,-,-,-,-,-,-
CCc1ccc(/C=C2\SC(=S)N(CCCC(=O)Nc3ccccn3)C2=O)cc1,-,?,-,-,-,-
SMILES,SARS PLP yeast,NS1 function inh,Shiga toxin inh,LmPK inhibitor,Tb PYK inh,Cycloheximide cs
CCCSc1nnc(NC(=O)Nc2ccc(F)cc2)s1,-,-,-,-,-,31.8
COc1ccc(OCC(=O)O/N=C(\N)Cc2cccs2)cc1,-,-,64,-,-,22
Cc1cc(C(=O)NCCCN2CCCC2=O)cs1,-,-,-,-,-,-
COc1ccc(CCNC(=O)C(=O)NCC(c2ccco2)S(=O)(=O)c2ccccc2)cc1 (stereo not drawn),.,.,.,.,-,.
COC(=O)c1ccc2nc(NC(=O)C3CCCCC3)sc2c1,-,-,-,-,-,24
O=C(Nc1ccc(Cl)cc1)c1cnn2c1NC(c1ccccc1)=CC2c1ccccc1 (stereo not drawn),.,.,.,.,-,.
COc1ccc(/C=N/NC(=S)N[C@H]2CC3CCC2C3)cc1 (stereo partly drawn),-,-,-,-,-,13
